# From PubChem BioAssay AID2685 (National Center for Advancing Translational Sciences (NCATS), 2010)
# Hit rate of the full screen: of about 320,000 compounds, about 2,100 (0.66%) were called active. About 53% were inconclusive and are not listed. The call rests on the fitted dose curve; in most records, active means well fitted inhibition curve with a large enough effect in the signal ratio, with a control signal flat (not every such curve was filed as active); inconclusive means small, poorly fitted or top-dose-only effect, or effect the other way, or a change in a side signal; inactive means flat fitted curve, though single readings scatter; the % refers to the signal ratio. This excerpt belongs to a sample that is enriched for actives.
# Assay: qHTS Assay for Lipid Storage Modulators in Drosophila S3 Cells;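 on cell number change: cells counted by Cell Tracker Red CMTPX staining in the red channel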; on lipid storage change, negative = inhibition: on the % scale 0 is the no-effect control and ±100 the full control effect
# Details: BODIPY lipid droplet fluorescence, 18-24 h, cells fed with added oleic acid; cell number change: measured here: cell count max response; series mostly up to 46.1 µM
# Method in brief: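 Laser-scanning cytometry quantifies lipid droplet accumulation (500–530 nm total intensity; droplet/cell object ratio) in oleic acid-fed (400 uM added) Drosophila S3 cells treated with a concentration series. 20 uM Triacsin C defined 100% inhibition.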
# Potency means the concentration at half of the fitted maximal effect.
Compound,Potency,cell number change [%],"lipid storage change, negative = inhibition"
Cc1ccc[n+](CC(=O)N2CCCc3ccccc32)c1,inactive,-16.8,
CN(Cc1c(F)cccc1Cl)C(=O)c1cc2ccccc2o1,inactive,,
O=[N+]([O-])c1ccc(Oc2ccc(/C=N/O)cc2)nc1,inactive,-1.55,
CCN(CC)c1ccc(/C=C(/C#N)c2nc3ccccc3[nH]2)c(OC(C)C)c1,3.66 µM (active),,
c1ccc(-c2cncnc2)cc1,inactive,-19.5,
CCNc1nc(NCC)n2c(SCC(=O)Nc3ccccc3)nnc2n1,inactive,9.23,
Nc1cccc(C#Cc2ccc3c(=O)c4ccccc4oc3c2)c1,inactive,-4.2,
NC(=O)CSc1nccn1Cc1ccccc1,inactive,-3.05,
CC1(C)CSC(=NCc2ccccc2)N1C(=O)c1cccc([N+](=O)[O-])c1,inactive,13.5,
CCCN1C(=O)c2ccc(C(=O)NC3=NCCS3)cc2C1=O,inactive,,
CCOc1cc(N2CCOCC2)c(OCC)cc1NC(=O)Cn1[nH]c(=O)c2ccccc2c1=O,inactive,7.32,
Cc1nnc(SCc2ccc(F)cc2Cl)s1,inactive,-1.12,
CC(C)(O)CC[C@@H](O)[C@](C)(O)[C@H]1CC[C@@]2(O)C3=CC(=O)[C@@H]4C[C@@H](O)[C@@H](O)C[C@]4(C)C3CC[C@]12C (some centres undefined),inactive,-13.6,
O=C(COC(=O)C1CC2C=CC1C2)NCc1ccccc1Cl (centres undefined),inactive,9.83,
N#CN=C1CCCCCN1CC(N)=O,0.731 µM (active),-10.9,
CCc1ccccc1N(CC(=O)NCc1ccco1)C(=O)CCC(=O)Nc1nccs1,inactive,6.09,
O=C(Nn1c(=O)[nH]c2ccsc2c1=O)c1ccccc1,inactive,-16.2,
COc1ccc(NS(=O)(=O)c2ccc(NC(C)=O)cc2)c(OC)c1,inactive,0.633,
COc1ccccc1CC(=O)NCCc1c[nH]c2ccccc12,0.231 µM (active),10.3,

Compound,Potency,cell number change [%],"lipid storage change, negative = inhibition"
Cc1cccc(C)c1NC(=S)NCCCN1CCCC1=O,0.461 µM (active),-0.836,
COc1ccccc1CN1CC(C(=O)N(CCO)Cc2cccs2)CCC1=O (centres undefined),inactive,1.74,
CC(=O)Cc1cc(=O)c2c(C)cc(O)c(C3OC(CO)C(O)C(O)C3O)c2o1 (centres undefined),inactive,-1.27,
CN(NS(=O)(=O)c1ccc(F)cc1)c1ncc(C(F)(F)F)cc1Cl,inactive,-16.4,
O=C(Nc1nc(-c2ccc(Cl)cc2)cs1)C1=COCCO1,9.2 µM (active),-17.4,
COC(C(=O)Nc1ccnn1C1CCN(Cc2ccc(C)s2)CC1)c1ccccc1 (centres undefined),inactive,-1.51,
CC(=O)c1ccc(N2CCN(C(=O)C(=O)c3cn(CC(=O)N4CCCCCC4)c4ccccc34)CC2)cc1,16.4 µM (active),-13.1,
CC(C(=O)NC1CCCCC1)N1C(=O)C2C3C=CC(C3)C2C1=O (centres undefined),1.84 µM (active),-1.76,
COC(=O)c1cccc(NC(=O)NC(=O)c2ccccc2Cl)c1,inactive,-8.19,
Clc1ccc(OCc2cn3cccnc3n2)c2ncccc12,inactive,,
Cc1cc[n+](Cc2ccc([N+](=O)[O-])cc2)cc1,inactive,-4.93,
CC1CCN(CCCNC(=O)C2CCN(S(=O)(=O)N3CCC4(CC3)OCCO4)CC2)CC1,inactive,1.22,
Nc1cc([N+](=O)[O-])ccc1Nc1ccc(O)cc1,inactive,-13.9,
CC(=O)Nc1ccc(-n2c(C)nc(=O)c(-c3ccccc3)c2C)cc1,13 µM (active),13.2,
CC(C)N1CCc2c(sc(NC(=O)c3ccc(S(=O)(=O)N(C)CC4CCCO4)cc3)c2C(N)=O)C1 (centres undefined),7.31 µM (active),-19.4,
Cc1ccccc1OCC(=O)OCC(=O)N1CCCc2ccccc21,inactive,,
CSc1nc(=S)n(Cc2ccccc2)c(C)c1C(C)=O,inactive,2.19,
CCOC(=O)C1=C(C)NC(C)=C(C(=O)OCC)C1C(=O)OCC(=O)NC1(C#N)CCCCC1,,,18.2% [at 0.0737 µM] (inactive)
CCOc1cc(C(=O)NCC2CCCO2)cc(OCC)c1OCC (centres undefined),inactive,,

Compound,Potency,cell number change [%],"lipid storage change, negative = inhibition"
COc1ccc(CN2CCCCC2C)cc1C (centres undefined),inactive,16,
COC(=O)CNC(=O)C1CCC(CNS(=O)(=O)c2cccc3nsnc23)CC1 (centres undefined),inactive,-18.8,
c1ccc(-n2nnnc2Oc2cccc3cccnc23)cc1,inactive,,
CCn1c(CCNC(=O)c2ccco2)nc2ccccc21,inactive,-11.3,
COCc1ccc(C(=O)Nc2ccccc2C(=O)NCc2cccnc2)cc1,inactive,10.3,
O=C1Nc2ccccc2N(O)N1c1cc(-c2ccccc2Cl)no1,inactive,,
CNC(=O)C(=O)Nc1cc2c3c(c1)CCN3C(=O)CC2,inactive,,
Cc1ccc(CNC(=O)C(Cc2ccccc2)NS(=O)(=O)c2cccs2)cc1 (centres undefined),inactive,,
CCOC(=O)C1=C(CN2CCN(C(=O)c3ccco3)CC2)NC(=O)NC1c1ccc(OC(C)C)cc1 (centres undefined),18.4 µM (active),-20.3,
CC(C)c1onc(C(=O)N2CCOCC2)c1[N+](=O)[O-],inactive,-0.564,
COc1ccc(OC)c(-c2csc(NC(=O)C3CSC4(C)CCC(=O)N34)n2)c1 (centres undefined),inactive,,
CC(C)(C)OC(=O)[C@H](NC(=O)OCc1ccccc1)c1ccccc1,inactive,-4.27,
CCOc1cc(/C=N/NC(=O)c2cccnc2)ccc1OC(=O)c1ccco1,inactive,-16.1,
COc1ccc(NC(=O)CN(C)C(=O)c2ccc(COc3ccccc3)cc2)cc1,inactive,-6.23,
CCN(CC)S(=O)(=O)c1ccc(C(=O)NCCOC(=O)c2ccc(F)cc2F)cc1,4.61 µM (active),,
CCOc1cccc(C(=O)Nc2ccc3ccccc3c2)c1,inactive,17.9,
O=C(Nc1cnccn1)Nc1cccc(Cl)c1Cl,inactive,-0.957,
COc1ccc(C(=O)N/N=c2\oc3ccccc3cc2C(=O)NCc2ccccc2)cc1,inactive,2.22,
